The structures appear in SMILES notation. Values joined by “and” are separate entries in the source; they are usually repeats but may differ in a detail not shown here. Equal values may be shown once. Screen size: about 400,000 compounds; about 2,100 (0.53%) were called active. Roughly 14% stayed inconclusive and do not appear here. The rule behind the calls is not given here. What follows is part of a selection rich in actives, with near analogues and random picks from the rest.

We go through 103 compounds from ChEMBL document CHEMBL1201862, “PubChem BioAssay data set” (2004).

Chain of Ataxin-2 (Homo sapiens) (Q99700 whole entry): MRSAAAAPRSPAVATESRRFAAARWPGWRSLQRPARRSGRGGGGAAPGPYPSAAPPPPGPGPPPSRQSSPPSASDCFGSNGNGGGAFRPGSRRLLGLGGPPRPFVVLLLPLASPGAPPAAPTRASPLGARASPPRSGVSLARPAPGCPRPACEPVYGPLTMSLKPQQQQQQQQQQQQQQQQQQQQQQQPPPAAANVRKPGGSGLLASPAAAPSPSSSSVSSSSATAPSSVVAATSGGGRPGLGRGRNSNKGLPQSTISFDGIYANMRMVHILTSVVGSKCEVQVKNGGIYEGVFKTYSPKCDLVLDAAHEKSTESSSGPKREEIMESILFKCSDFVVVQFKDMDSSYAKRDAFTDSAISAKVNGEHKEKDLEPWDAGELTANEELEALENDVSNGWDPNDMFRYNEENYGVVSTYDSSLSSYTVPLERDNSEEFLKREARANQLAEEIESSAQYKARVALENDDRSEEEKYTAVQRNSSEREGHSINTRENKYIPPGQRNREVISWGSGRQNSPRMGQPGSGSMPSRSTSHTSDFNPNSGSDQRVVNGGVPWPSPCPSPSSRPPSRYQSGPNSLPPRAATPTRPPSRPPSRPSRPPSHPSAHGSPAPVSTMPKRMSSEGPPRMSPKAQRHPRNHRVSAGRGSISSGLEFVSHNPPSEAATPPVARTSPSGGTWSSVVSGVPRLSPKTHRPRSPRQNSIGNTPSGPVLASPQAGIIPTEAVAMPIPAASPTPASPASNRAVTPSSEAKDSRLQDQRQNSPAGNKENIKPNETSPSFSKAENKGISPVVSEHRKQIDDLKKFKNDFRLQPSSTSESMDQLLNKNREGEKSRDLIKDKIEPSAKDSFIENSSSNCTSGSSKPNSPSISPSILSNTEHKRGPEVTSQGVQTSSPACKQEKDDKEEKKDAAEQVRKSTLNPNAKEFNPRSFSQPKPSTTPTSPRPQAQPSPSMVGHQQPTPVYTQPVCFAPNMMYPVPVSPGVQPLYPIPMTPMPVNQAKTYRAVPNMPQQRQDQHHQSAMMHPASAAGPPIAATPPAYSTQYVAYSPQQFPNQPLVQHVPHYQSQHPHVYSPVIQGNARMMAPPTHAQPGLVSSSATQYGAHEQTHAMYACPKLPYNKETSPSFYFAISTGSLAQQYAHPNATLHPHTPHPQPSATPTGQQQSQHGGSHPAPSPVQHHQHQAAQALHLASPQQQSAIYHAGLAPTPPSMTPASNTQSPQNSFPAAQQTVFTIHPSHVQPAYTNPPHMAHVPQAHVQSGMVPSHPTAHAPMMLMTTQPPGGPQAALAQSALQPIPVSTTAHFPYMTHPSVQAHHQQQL

The test has as its target Ataxin-2 (Homo sapiens) (UniProt Q99700). Kind of test: qHTS for Inhibitors of ATXN expression. It is filed as functional.
Regarding `C#Cc1cccc(Nc2nc(NC(C)C)nc3ccsc23)c1`, the Potency is 28.2 µM (active).

Consider `O=C(CCN1C(=O)/C(=C\c2ccc(F)cc2)SC1=S)Nc1ccccc1`, for which the Potency entry is “inactive”.

For the compound `CCNc1nc(NCC)n2c(SC(C(=O)Nc3cc(Cl)cc(Cl)c3)c3ccccc3)nnc2n1` (stereo not drawn), the Potency was 39.8 µM (active).

Regarding `COc1ccc(OC)c(/C=N\NC(=O)c2cc3c(ccc4ccccc43)o2)c1`, the Potency entry is “inactive”.

Regarding `O=c1c2ccccc2oc2cc(NCCCN3CCOCC3)ccc12`, the Potency entry is “inactive”.

For `Nc1cc([N+](=O)[O-])ccc1Nc1ccc(O)cc1`, the Potency was 44.7 µM (active).

Consider `CCN1C(=O)c2cccc3c(S(=O)(=O)NCc4ccccc4)ccc1c23`, for which the Potency result is “inactive”.

`CN1CCN(Cc2nc3ccccc3c(=O)n2Cc2nc(-c3ccc4ccccc4c3)cs2)CC1`: the Potency is 39.8 µM (active) and 25.1 µM (active).

Consider `COc1ccc(OC)c(/C=C2/Sc3ccccc3C2=O)c1`, for which the Potency entry was “inactive”.

Take `COc1ccc(C2C=C(C)Nc3nc4ccccc4n32)cc1` (stereo not drawn): the Potency entry was “inactive”.

Turning to `CCOC(=O)Cn1cc(/C=C/[N+](=O)[O-])c2ccccc21`, the Potency was 39.8 µM (active).

As for `CS(=O)(=O)c1nc(-c2ccccc2)cc(C(F)(F)F)n1`, the Potency is 35.5 µM (active).

For `COc1cc2ccc(=O)oc2cc1O`, the Potency result is “inactive”.

As for `O=C1Nc2cc(C(=O)N3CCOCC3)ccc2S/C1=C/c1ccccc1F`, the Potency entry was “inactive”.

With `CC(=O)/C(=N\Nc1ccccc1)Oc1ccc(Br)cc1`, the Potency entry is “inactive”.

For the compound `Cc1cccc(OCC(O)Cn2ccnc2C)c1` (stereo not drawn), the Potency result is “inactive”.

`CC(=O)CC1OC(O)=C(Br)/C1=N/Cc1ccccc1` (stereo not drawn): the Potency is 20 µM (active).

Consider `Cn1c(=O)nc2n(Cc3ccccc3)c3ccccc3cc-2c1=O`, for which the Potency result was “inactive”.

As to `Cn1c(C(=O)N2CCN(C(=O)c3ccco3)CC2)cc2c(=O)n3ccccc3nc21`, the Potency result was “inactive”.

On to `CCC1C/C(=C\c2cccnc2)C(=O)/C(=C/c2cccnc2)C1` (stereo not drawn), for which the Potency is 14.1 µM (active).

Turning to `CCN(CC)c1cc(C)c2cc(NC(=O)/C=C/c3ccccc3Cl)ccc2n1`, the Potency was 28.2 µM (active).

Take `O=C(CNC(=O)c1ccccc1F)NCc1ccccn1`: the Potency result was “inactive”.

As for `CCCCCCN1C[C@H](n2cc(-c3ccc(F)cc3)nn2)[C@@H](O)C[C@@H]1c1ccc(Cl)cc1`, the Potency is 22.4 µM (active).

With `COc1ccc(CC(=O)Nc2cc(C)ccn2)cc1OC`, the Potency entry is “inactive”.

For `Cc1cc(C)cc(NC(=O)Cn2cc(C=O)c3ccccc32)c1`, the Potency result is “inactive”.

`CCn1c(=N)c(C(=O)NCc2cccnc2)cc2c(=O)n3cc(C)ccc3nc21`: the Potency result is “inactive”.

Regarding `O=C(Nc1cc(Cl)ccc1N1CCOCC1)c1cc2ccccc2o1`, the Potency entry was “inactive”.

With `O=[N+]([O-])c1ccc(Cl)cc1N/N=C/c1ccncc1`, the Potency entry is “inactive”.

For `CCCCCCN1C=C/C(=C\C=C(C#N)C#N)c2ccccc21`, the Potency was 20 µM (active).

Turning to `CCn1c(=N)c(C(=O)NC)cc2c(=O)n3cccc(C)c3nc21`, the Potency result was “inactive”.

Turning to `NS(=O)(=O)c1ccc2nc(NC(=O)c3ccc(Br)o3)sc2c1`, the Potency entry was “inactive”.

In the case of `Cc1noc(C)c1S(=O)(=O)Nc1ccc(C(C)C)cc1`, the Potency entry is “inactive”.

Regarding `C=CCN(C(=O)CSc1nc2ccsc2c(=O)n1Cc1ccccn1)c1ccccc1`, the Potency result was “inactive”.

Regarding `N=C(NOC(=O)CCCOc1ccccc1)c1cccc(Br)c1`, the Potency result was “inactive”.

Consider `CC1C2=C(O)CC(C)(C)CC2=NC2=C1C(=O)CC(C)(C)C2` (stereo not drawn), for which the Potency result was “inactive”.

Regarding `CC(C)CN(CC(C)C)S(=O)(=O)c1ccc(C(=O)Nc2sc3c(c2C(N)=O)CCN(C(C)C)C3)cc1`, the Potency entry is “inactive”.

For `O=C(Oc1ccc2ccc(=O)oc2c1)c1ccccc1`, the Potency entry is “inactive”.

On to `Cc1ccc(Cn2ncn(-c3ccccc3)c2=O)cc1`, for which the Potency result is “inactive”.

Turning to `CCOC(=O)c1cc2c(=O)n3ccccc3nc2n(CCCOC)/c1=N\C(=O)c1ccncc1`, the Potency entry is “inactive”.

`Cc1cc(F)ccc1S(=O)(=O)Nc1ccccc1C(=O)Nc1ccccc1-c1nc2ccccc2[nH]1`: the Potency is 39.8 µM (active).

Regarding `CCCN(CC1CC1)C(=S)NC(=O)c1ccccc1C`, the Potency result was “inactive”.

As to `O=C(C1CCCCC1)N1CCC(O)(c2ccc(Cl)cc2)CC1`, the Potency entry is “inactive”.

As to `C[C@H]1C(c2ccc(F)cc2)=NN(c2ccccc2)[C@@H]1CO`, the Potency result is “inactive”.

For `O=C1NC(=S)S/C1=C/c1ccc(N2CCOCC2)o1`, the Potency was 10 µM (active).

Regarding `Cc1ccccc1N(C(=O)c1snc(C(N)=O)c1N)C(C(=O)NCC1CCCO1)c1ccc(F)cc1` (stereo not drawn), the Potency result is “inactive”.

Regarding `Cc1nc(NS(=O)(=O)c2ccccc2)sc1C(=O)NN`, the Potency result is “inactive”.

`OC[C@@H]1[C@@H](c2ccc(Cl)cc2)C(c2ccccc2)=NN1c1ccccc1`: the Potency result was “inactive”.

Turning to `CC(C)c1ccc(NC2=NN=C(c3cccs3)CS2)cc1`, the Potency entry is “inactive”.

Turning to `COCCCn1c(=O)/c(=C\c2ccc(OC(F)F)c(OC)c2)s/c1=C(/C#N)C(N)=O`, the Potency result was “inactive”.

With `O=C(c1cccnc1)N1CCN(Cc2ccc3ccccc3c2)CC1`, the Potency result was “inactive”.

On to `Fc1ccc(NC(=S)N2CCSC2c2cccs2)cc1` (stereo not drawn), for which the Potency result is “inactive”.

In the case of `c1ccc(C2=NN=C(c3ccncc3)c3ccc4ccccc4c3N2)cc1`, the Potency result is “inactive”.

Turning to `CC[C@@H]1Cc2cc(O)ccc2C2=C1c1ccc(O)cc1C[C@H]2CC`, the Potency is 39.8 µM (active) and 22.4 µM (active).

Turning to `CCCCCCSc1ccc(-c2nc3cnccn3c2NCCCC)cc1`, the Potency result was “inactive”.

`Cc1cc(O)c(C(=O)/C=C/c2c(F)c(F)c(F)c(F)c2F)c(=O)o1`: the Potency result is “inactive”.

Consider `CCOC(=O)c1sc2nc(C3CC3)cc(-c3ccc(F)cc3)c2c1N`, for which the Potency result was “inactive”.

For the compound `CN1CCN(c2ccc(NC(=O)c3sc4ccccc4c3Cl)cc2)CC1`, the Potency result was “inactive”.

Turning to `CCn1nc(NC(=O)C(C)C)c2cc3cccc(C)c3nc21`, the Potency entry was “inactive”.

For the compound `Cc1cccc(C)c1N=C(S)NCCc1ccc(O)c(O)c1`, the Potency entry was “inactive”.

Turning to `COc1ccc(-c2c(C)c3ccc(O)c(CN4CCCCC4)c3oc2=O)cc1OC`, the Potency entry is “inactive”.

For `Cc1ccccc1NC(=O)CN1C(=O)S/C(=C\c2ccc(-c3cccc(C(=O)O)c3C)o2)C1=O`, the Potency result is “inactive”.

For `COC(=O)c1scc(C)c1NC(=O)c1ccc(Cl)cc1`, the Potency entry is “inactive”.

Take `C=CCc1cc(Cl)ccc1OCCCNC(C)C`: the Potency result is “inactive”.

In the case of `O=C(NCc1ccccc1)c1cccc2c1C(=O)c1ccc(/C=C/c3ccccc3)cc1S2(=O)=O`, the Potency entry is “inactive”.

Consider `CCCOc1ccc(-c2c(=O)n(OCC(=O)OCC)c3ccccc3[n+]2[O-])cc1`, for which the Potency entry is “inactive”.

Consider `COc1cc2c(cc1OC)C(SC)=NC1(CCCC1)C2`, for which the Potency was 35.5 µM (active).

In the case of `N#Cc1nccc2ccc(OCc3ccc(Br)cc3)cc12`, the Potency result is “inactive”.

Regarding `CN(C)Cc1ccccc1CNC(=O)c1cccc(S(=O)(=O)Nc2ccc3c(c2)OCO3)c1`, the Potency result was “inactive”.

Consider `Cc1cc(C)nc(-n2nc(C)c3c2NC(=O)CC3c2ccccc2OC(C)C)n1` (stereo not drawn), for which the Potency is 25.1 µM (active).

As to `COc1ccc(CCNC(=O)COC(=O)C2CC2C)cc1OC` (stereo not drawn), the Potency entry was “inactive”.

With `O=C(O)c1ccc(C=C(c2nc3ccccc3s2)c2nc3ccccc3s2)cc1`, the Potency result is “inactive”.

`CN(C)c1cccc(C(=O)OCc2cc(=O)oc3cc(O)ccc23)c1`: the Potency result is “inactive”.

`Cc1ccc2nc3c(cc(C(=O)NCCc4ccccc4)c(=N)n3CCCN3CCOCC3)c(=O)n2c1`: the Potency result is “inactive”.

`Cc1ccc(OCCCN2CCC(C(O)(c3ccccc3)c3ccccc3)CC2)cc1`: the Potency was 35.5 µM (active).

For the compound `O=C(/C=C/c1cn(CC(O)CN2CCCCCC2)c2ccccc12)c1ccc(Br)cc1` (stereo not drawn), the Potency entry is “inactive”.

With `COc1cccc2sc(Nc3nnc(-c4ccc(F)cc4)o3)nc12`, the Potency was 31.6 µM (active).

Consider `c1ccc2c(-c3ccc(OCCN4CCCCC4)cc3)c(-c3ccsc3)sc2c1`, for which the Potency is 39.8 µM (active).

Regarding `NC(S)=NN=C1c2cc(OCCN3CCOCC3)ccc2-c2ccc(OCCN3CCOCC3)cc21`, the Potency was 7.94 µM (active).

`CCCOc1ccc(/C=N/Nc2cccc([N+](=O)[O-])c2)c(O)c1`: the Potency entry was “inactive”.

As to `CCCc1cc(=O)oc2c(CN3CCCC3)c(O)c(Cl)cc12`, the Potency result is “inactive”.

Consider `Clc1ccc(-c2noc(/C=C/c3ccccc3)n2)cc1`, for which the Potency entry is “inactive”.

Turning to `Cc1ccc2nc(Cl)nc(-c3ccccc3)c2c1`, the Potency result was “inactive”.

In the case of `COc1ccc(C(=O)NN=C2CCCC2)cc1`, the Potency entry is “inactive”.

For the compound `C/C(=N/OC(=O)C1CC1)c1cc(-c2ccc(Cl)cc2)no1`, the Potency entry was “inactive”.

On to `O=C(CN1C(=O)c2ccc([N+](=O)[O-])cc2C1=O)NCc1ccco1`, for which the Potency entry is “inactive”.

Turning to `O=C1CC(c2ccccc2Cl)=NN(c2ncnc3ccccc23)C1=O`, the Potency result was “inactive”.

In the case of `COC(=O)[C@@H]1C[C@]2(OC(=O)c3ccccc3)C=CC(=O)C[C@@H]2N1C(=O)OCc1ccccc1`, the Potency was 25.1 µM (active).

`CC(C)=Cc1c(O)n2ccccc2nc1=O`: the Potency entry is “inactive”.

Consider `Cc1cc(NCCCN(C)C)n2c(nc3ccccc32)c1C#N`, for which the Potency result was “inactive”.

With `COC(=O)CC1C(=O)NCCN1C(=O)CSc1nc2ccccc2c(=O)n1CC(C)C` (stereo not drawn), the Potency result was “inactive”.

In the case of `C[C@@H](NC(=O)c1[nH]cnc1C(=O)N[C@@H](Cc1ccccc1)C(=O)OC(C)(C)C)c1ccccc1`, the Potency was 35.5 µM (active).

As to `COc1ccc(OC)c(C=Cc2ccc([N+](=O)[O-])cc2)c1`, the Potency result is “inactive”.

As to `c1ccc(Nc2scc(-c3ccccc3)[n+]2Cc2ccco2)cc1`, the Potency entry was “inactive”.

As for `O=C(N/N=C/c1cccnc1)c1ccccc1OCc1ccc(Br)cc1`, the Potency entry was “inactive”.

`Cc1ccc2nc3c(cc(C(=O)NC4CCCC4)c(=N)n3C3CCCCC3)c(=O)n2c1`: the Potency entry was “inactive”.

On to `C[C@@H]1CCCCO[C@@H](CN(C)CC2CCCCC2)[C@@H](C)CN([C@H](C)CO)C(=O)c2cc(NS(=O)(=O)c3ccc(Cl)cc3)ccc2O1`, for which the Potency was 31.6 µM (active).

As for `Cc1cccc2sc(N(CCN3CCOCC3)C(=O)CCS(=O)(=O)c3ccccc3)nc12`, the Potency was 39.8 µM (active).

With `CNC(=O)OCc1nc(SSC(C)(C)C)n(C)c1COC(=O)NC`, the Potency was 23.8 µM (active).

`CCCCn1c(SCCN2CCCCC2)nc2c1c(=O)n(C)c(=O)n2C`: the Potency entry is “inactive”.

For `CCCCN(C)CCCNC(=O)C1CCN(c2nc3ccc(CC)cc3s2)CC1`, the Potency is 28.2 µM (active).

`CCCCCCn1c(=O)n2n(c1=O)C[C@]1(OC(=O)NCC3CCCCC3)CN(S(=O)(=O)c3ccc(C)cc3)C[C@]1(O)C2`: the Potency is 31.6 µM (active).

For `O=C1/C(=C/c2ccco2)SC(=S)N1CCC(=O)N1CCCCC1CCO` (stereo not drawn), the Potency is 17.8 µM (active).

For `COCCNS(=O)(=O)c1ccc2c3c(cccc13)C(=O)N2C`, the Potency entry is “inactive”.
